USP2a inh: USP2a (human) protease inhibition; O75604; USP2 core, Ub-CHOP2 coupled fluorogenic reporter, 485/531; Potency, µM (highest dose often 38.3 µM), inactives show top-dose activity change, negative = inhibition, actives largely listed as inhibitors; actives 0.01% (n = 330,000); AID 463254;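 further: plate controls were DMSO wells for no effect and full inhibition by NEM control for full effect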
Target sequence (O75604 whole entry, looked up): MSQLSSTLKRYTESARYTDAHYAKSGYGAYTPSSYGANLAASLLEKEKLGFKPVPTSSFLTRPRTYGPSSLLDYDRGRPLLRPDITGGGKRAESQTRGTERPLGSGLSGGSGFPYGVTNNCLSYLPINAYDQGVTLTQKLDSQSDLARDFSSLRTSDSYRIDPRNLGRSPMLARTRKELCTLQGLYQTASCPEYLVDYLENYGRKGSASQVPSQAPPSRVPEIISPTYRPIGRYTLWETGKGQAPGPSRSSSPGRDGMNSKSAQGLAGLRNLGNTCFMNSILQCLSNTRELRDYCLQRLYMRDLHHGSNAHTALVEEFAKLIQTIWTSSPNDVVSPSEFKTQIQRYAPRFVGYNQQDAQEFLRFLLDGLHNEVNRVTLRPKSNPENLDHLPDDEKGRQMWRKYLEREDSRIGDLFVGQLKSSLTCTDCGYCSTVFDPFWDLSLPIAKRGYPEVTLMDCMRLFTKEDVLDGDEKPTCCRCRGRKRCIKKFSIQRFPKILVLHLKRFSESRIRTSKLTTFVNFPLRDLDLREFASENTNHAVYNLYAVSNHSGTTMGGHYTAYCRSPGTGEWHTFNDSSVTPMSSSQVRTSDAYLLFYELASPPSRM
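Cell-free coupled assay: 10nM USP2 core preincubated 30min RT with compound in Tris-HCl pH 8.0/CaCl2/CHAPS buffer, then 25nM Ub-CHOP2 and 25nM reporter substrate; fluorescence (Ex 485/Em 531) read after 60min RT, normalized to NEM inhibition, concentration-response curves fitted.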
USP1-UAF1 inh: inhibitors of human USP1/UAF1 deubiquitinase; O94782; recombinant USP1/UAF1, Ub-Rhodamine cleavage fluorescence; Potency, µM (titrated, usually from 57.1 µM), for the others: top-dose activity change, negative = inhibition, actives largely listed as inhibitors; actives 0.23% (n = 390,000); further: on the % scale 0 is the no-effect control and ±100 the full control effect; nearly all actives have a fitted effect of over 60% in size
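High-throughput fluorogenic screen: 1nM USP1/UAF1 complex, Ub-Rho substrate 150nM final, 50mM HEPES pH 7.8 with 0.5mM EDTA, 0.1 mg/ml BSA, 1mM TCEP and 0.01% Tween-20.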
EPAC2 antag: blocks human EPAC2 exchange factor; Q8WZA2; EPAC2 GEF exchange of Rap1B-BODIPY-GDP, fluorescence; Potency, µM (top dose mostly 114 µM), inactives show at the top dose activity, negative = inhibition, most hits filed as inhibitors; actives 0.18% (n = 360,000); AID 720708; further: on the % scale 0 is the no-effect control and ±100 the full control effect; nearly all actives have a fitted effect of over 45% in size
EPAC1 antag: blocks human EPAC1 exchange factor. O95398. EPAC1 GEF assay, Rap1b-BODIPY-GDP exchange fluorescence. Potency, µM (doses to about 115 µM), inactives show top-dose activity change, negative = inhibition, usual class: inhibitors. actives 0.14% (n = 360,000). AID 720709;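 further: plate controls were vehicle for no effect and positive control for full effect; nearly all actives have a fitted effect of over 50% in size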
EPAC1 agonist: EPAC1 (human) agonism; O95398; EPAC1 agonist qHTS, biochemical assay; response scale: 100% = response to 6.5 mM cAMP; Potency, µM (titrated, usually from 154 µM), for inactives: at the highest dose activation, most hits filed as activators; actives 0.073% (n = 360,000); AID 720707; further: nearly all actives have a fitted effect of over 60% in size
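EPAC1 100 nM, Rap1B–BODIPY-GDP 250 nM, unlabeled GDP 50 uM; compound titration; 5 min RT; kinetic read ex480/em540 at 5-min intervals ×30 min; data normalized to 6.5 mM cAMP agonist control.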
EPAC2 agonist: activates human EPAC2 exchange factor; Q8WZA2; EPAC2 activation, biochemical qHTS; response scale: 100% = 6.5 mM cAMP response; Potency, µM (titrated, usually from 154 µM), for inactives: at the highest dose activation, hits mostly activators; actives 0.079% (n = 360,000); AID 720711; further: nearly all actives have a fitted effect of over 50% in size
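Exchange assay: 100 nM EPAC2 with 250 nM Rap1B-BODIPY-GDP and 50 uM GDP. Fluorescence (ex 480/em 540 nm) read every 5 min for 30 min at room temperature. Data normalized to 6.5 mM cAMP as agonist control.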
An asterisk follows results filed as active; ? = inconclusive; . = no result shown. In the library only some 0.45% were active in any assay of this set; here they are far more common. The call rests on the fitted dose curve; in most records, active means well fitted curve in the direction sought with a large enough effect; inconclusive means small, poorly fitted or top-dose-only effect, or another doubt; inactive means no such curve, though single readings can be large; an effect the other way counts as inactive or inconclusive. Potency means the concentration at half of the fitted maximal effect.

SMILES | USP2a inh | USP1-UAF1 inh | EPAC2 antag | EPAC1 antag | EPAC1 agonist | EPAC2 agonist
COCCCNC(=O)CN1C(=O)COc2ccc(S(=O)(=O)N3CCCC3)cc21 | . | -10% | . | . | . | .
O=C(O)CCc1ccc(-c2ccc(Br)cc2)n1-c1ccc(O)cc1 | 2% | -6% | 50µM* | -16% | -1% | -8%
CCCN1C(=O)/C(=C\C=C2/Sc3ccccc3N2CCO)SC1=S | 4% | -25% | -13% | -3% | 10% | -1%
O=C(CC(c1ccccc1)c1ccccc1)Nc1ccc(Cl)cn1 | 0% | -15% | -15% | -9% | 16% | 6.3µM*
CC(=O)Nc1cccc(/C(C)=N/Nc2ccc(S(=O)(=O)Nc3ccccc3C(=O)O)cc2[N+](=O)[O-])c1 | . | ? | ? | 50µM* | -14% | -5%
O=c1[nH]ncc2c3ccccc3n(Cc3cccc(Cl)c3)c12 | ? | ? | 101% | 98% | 79µM* | ?
COc1cc(C(=O)NCC(c2cccs2)S(=O)(=O)c2ccc(F)cc2)cc(OC)c1OC (stereo not drawn) | . | 2% | . | . | . | .
CC(C)CCN1C(=O)c2ccccc2C1c1nnnn1C(C)C (stereo not drawn) | . | . | -26% | 10% | 5% | 9%
O=c1[nH]c(N2CCOCC2)cc2ccccc12 | . | 10µM* | 10% | -29% | -3% | 4%
Cc1ccc(-c2ccc(CCC(=O)O)n2-c2ccc(O)cc2)cc1 | 0% | -3% | -11% | -20% | 4% | 11%
COc1ccccc1CCC(=O)OCC(=O)Nc1cc(C)nn1-c1ccccc1 | -1% | -22% | 2% | -11% | 100µM* | 6%
Cc1coc2c1C(=O)C(=O)c1c-2ccc2c(C)cccc12 | 0% | 28µM* | 4% | 79µM* | -2% | -1%
Cc1nnc(Sc2cc(NCCO)c([N+](=O)[O-])c3nonc23)s1 | 2% | -26% | 3% | -1% | 4% | -5%
Cc1nc(CC(=O)N/N=C/c2ccc(OCC(=O)O)cc2)cs1 | 5% | -12% | 2% | 13% | -10% | -3%
CCOc1cc(/C=N/Nc2ccc(S(=O)(=O)Nc3ccccc3C(=O)O)cc2[N+](=O)[O-])cc(Cl)c1O | . | ? | 4% | 50µM* | -3% | 4%
O=S(=O)(c1ccc(-c2cc(C(F)(F)F)on2)s1)N1CCN(c2ccc(F)cc2)CC1 | . | -21% | . | . | . | .

From PubChem
